For 9 compounds, Potency and outcome results are on record in PubChem BioAssay (Tox21).

Unmarked numbers belong to inactive results. Records with an inconclusive call do not appear. Active and inactive are the calls of the source. Unless noted, calls come from the whole dose curve; as a rule, active = well fitted curve in the direction sought with a large enough effect in the repeat runs; inconclusive = weak or mixed curves; inactive = no such curve, though single readings can be large; an effect the other way counts as inactive or inconclusive.

A short description of experiment [1]: qHTS assay to identify small molecule antagonists of the estrogen receptor alpha (ER-alpha) signaling pathway using the BG1 cell line in the presence of 0.1 nM 17-beta-estradiol - cell viability counter screen (AID 1259241). Note: nearly all actives have a fitted effect of over 40% in size. The method, boiled down: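 Live-cell protease activity (CellTiter-Fluor fluorescence, 30 min) was read in the same wells after VM7Luc4E2 cells had been exposed to compounds with 0.1 nM 17beta-estradiol for 22 hr at 37C.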
(In general: qHTS replaces the single test concentration by a dilution series.)

Experiment [2] in a line: qHTS assay to identify small molecule antagonists of the androgen receptor (AR) signaling pathway using the MDA cell line in the presence of 0.5 nM R1881 - cell viability counter screen (AID 1259242). Note: nearly all actives have a fitted effect of over 45% in size. The method, boiled down: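 Cells seeded at 3,000/well and allowed 5 hr at 37C, 0% CO2 before compound transfer and R1881 (0.5 nM final) addition; 16 hr later, live-cell protease fluorescence indicated cytotoxicity.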

The nature of experiment [3]: qHTS assay to identify small molecule HDAC inhibitors (AID 1259364).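 Note: wild-type HCT-116 cells with endogenous class I/II HDAC activity; top concentration of the series differs between compounds; nearly all actives have a fitted effect of over 45% in size.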 The method, boiled down:
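HCT-116 wt cells, 1,500/well, overnight attach. Compounds (DMSO) 2 h, 37 °C. HDAC-Glo I/II, 30 min RT. Luminescence.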

Experiment [4] can be described thus: qHTS assay to identify small molecule HDAC inhibitors - cell viability counter screen (AID 1259365). Note: series mostly up to about 92 µM; nearly all actives have a fitted effect of over 50% in size. The method, boiled down: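 HCT-116 (wild type), 1,500 cells/well, overnight 37C/5% CO2; compound in DMSO 2hr; CellTiter-Glo 30min RT; luminescence read.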
Experiment [5] is described as follows: qHTS assay to identify small molecule agonists of the sonic hedgehog signaling (Shh) pathway - cell viability counter screen (AID 1259366). Note: nearly all actives have a fitted effect of over 50% in size. The method, boiled down:
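CellTiter-Fluor fluorescence read-out, 1 hr at 37C, added after 23hr compound exposure. Cells: 3T3 Gli1-Luc, an NIH/3T3 clone with stably integrated Gli1-Luc reporter, plated 4hr before compound.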

Experiment [6] in a line: qHTS assay to identify small molecule antagonists of the sonic hedgehog signaling (Shh) pathway - cell viability counter screen (AID 1259367). Note: nearly all actives have a fitted effect of over 55% in size. In a few lines:
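Fluorescence read-out (CellTiter-Fluor, 1 hr at 37C) taken after 23 hr compound treatment of 3T3 Gli1-Luc cells stimulated with conditioned medium. Cells were seeded at 2,000 per well and pre-incubated 4 hr.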

The nature of experiment [7]: qHTS assay to identify small molecule agonists of the sonic hedgehog signaling (Shh) pathway (AID 1259368; calls by dose curve;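 note: NIH/3T3-derived 3T3Gli1-Luc cells carrying a stable Gli1-driven firefly luciferase reporter; series mostly up to about 92 µM; nearly all actives have a fitted effect of over 15% in size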). In a few lines:
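Following a 24 hr incubation with DMSO-dissolved compounds at 37 C, 5% CO2, Gli1-Luc NIH/3T3-derived cells received luciferase reagent for 30 min at room temperature prior to luminescence measurement.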

Experiment [8] is described as follows: qHTS assay to identify small molecule antagonists of the sonic hedgehog signaling (Shh) pathway (AID 1259369; calls by dose curve; note: nearly all actives have a fitted effect of over 45% in size). In a few lines:
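Read-out is luminescence from a firefly luciferase gene controlled by the Gli1 response element, in 3T3Gli1-Luc cells pre-incubated 4hr then exposed to compounds and conditioned medium for 24hr.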

The target of experiment [9] is Estrogen receptor beta (Homo sapiens) (UniProt Q92731). Briefly: qHTS assay to identify small molecule agonists of the estrogen receptor beta (ER-beta) signaling pathway (AID 1259377; active = well fitted activation curve with a large enough effect in the signal ratio in the repeat runs, not every such curve was filed as active; the % refers to the signal ratio). The method, boiled down: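 Beta-lactamase reporter readout: fluorescence of LiveBLAzer B/G FRET substrate after 2 h at room temperature, following 16 h compound treatment of ER-beta-UAS-bla HEK293T cells at 37C in 2% charcoal-stripped FBS medium.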

Experiment [10] can be described thus: qHTS assay to identify small molecule agonists of the estrogen receptor beta (ER-beta) signaling pathway - cell viability counter screen (AID 1259380). Note: nearly all actives have a fitted effect of over 30% in size. Note: potency is the fitted concentration of half-maximal effect. The method, boiled down: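 Compounds dissolved in DMSO were pin-transferred onto ER-beta-UAS-bla HEK293T cells that had settled 6 hr, and exposure ran 16 hr at 37C. Following the reporter read, CellTiter-Glo luminescence after 30 min at room temperature indicated cytotoxicity.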

The nature of experiment [11]: qHTS assay to identify small molecule antagonists of the estrogen receptor beta (ER-beta) signaling pathway - cell viability counter screen (AID 1259382). Note: nearly all actives have a fitted effect of over 55% in size. Note: potency is the fitted concentration of half-maximal effect. In a few lines:
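CellTiter-Glo ATP luminescence measured after the LiveBLAzer read in the same wells; ER-beta-UAS-bla HEK293T cells, 16 hr compound treatment with 1nM 17-beta-estradiol agonist at 37C, 5% CO2.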

Experiment [12] can be described thus: qHTS assay to identify small molecule agonists or antagonists of the thyroid stimulating hormone receptor (TSHR) signaling pathway - wild type cell line counter screen (AID 1259384; calls by dose curve). The method, boiled down: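 Wild-type Hek293 cells, 800/well, 18 h at 37C, then compound with Ro20-1724 for 30 min RT. cAMP by HTRF (cAMP-d2/anti-cAMP cryptate), 1 h RT, fluorescence read. 15 concentrations, triplicates.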

Experiment [13] addresses Thyrotropin receptor (Homo sapiens) (UniProt P16473). Nature of the experiment: qHTS assay to identify small molecule antagonists of the thyroid stimulating hormone receptor (TSHR) signaling pathway (AID 1259385; calls by dose curve; note: nearly all actives have a fitted effect of over 20% in size). The method, boiled down:
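TSHR-HEK293 cells (800/well) plated 18 h, then compounds with Ro20-1724 and TSH at 1.5 ng/mL final, 30 min at room temperature. cAMP quantified by HTRF (cAMP-d2/anti-cAMP-cryptate, 1 h); 15 concentrations in triplicate.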

The target in experiment [14] is Estrogen receptor beta (Homo sapiens) (UniProt Q92731). Nature of the experiment: qHTS assay to identify small molecule antagonists of the estrogen receptor beta (ER-beta) signaling pathway (AID 1259378; active = well fitted inhibition curve with a large enough effect in the signal ratio in the repeat runs, not every such curve was filed as active; the % refers to the signal ratio). The method, boiled down: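 ER-beta-UAS-bla HEK293T cells in 2% charcoal-stripped FBS medium treated with compound plus 1nM final 17-beta-estradiol for 16 hr at 37C. Beta-lactamase reporter read by FRET substrate fluorescence after 2 hours at room temperature.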

Experiment [15] can be described thus: qHTS assay to identify small molecule agonists of the androgen receptor (AR) signaling pathway in the presence of an antagonist - cell viability counter screen (AID 1259379).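 Note: MDA-kb2 human breast cancer cells carrying an MMTV luciferase reporter; series mostly up to about 92 µM; nearly all actives have a fitted effect of over 25% in size.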 The method, boiled down:
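Each compound was tested at 15 concentrations on MDA-kb2 cells in the presence of 3.0uM nilutamide. Viability was measured by CellTiter-Fluor fluorescence after a 16 hr incubation at 37C in a CO2-free atmosphere.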

Experiment [16] in a line: qHTS assay to identify small molecule phospholipidosis (PLD) inducers (AID 1259344; active = well fitted curve in the direction sought with a large enough effect; an effect the other way counts as inactive or inconclusive). In a few lines: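 Read-out is LipidTOX Red fluorescence (ex 595/em 615) imaged in HepG2 cells after 24 h compound exposure at 37 C, with Hoechst nuclear counterstain (ex 352/em 461) allowing per-cell normalisation.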
The target in experiment [17] is Estrogen receptor (Homo sapiens) (UniProt P03372). Briefly: qHTS assay to identify small molecule agonists of the estrogen receptor alpha (ER-alpha) signaling pathway in the presence of an antagonist (AID 1259383; calls by dose curve; note: top concentration of the series differs between compounds; nearly all actives have a fitted effect of over 15% in size). The method, boiled down:
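Luminescent ERE-luciferase reporter, VM7Luc4E2 cells (endogenous ER-alpha); 10.0nM ICI-182,780 final; 15-point compound titration; 22hr at 37C; ONE-Glo, 30min RT.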

Thyrotropin receptor (Homo sapiens), sequence (P16473 whole entry, looked up): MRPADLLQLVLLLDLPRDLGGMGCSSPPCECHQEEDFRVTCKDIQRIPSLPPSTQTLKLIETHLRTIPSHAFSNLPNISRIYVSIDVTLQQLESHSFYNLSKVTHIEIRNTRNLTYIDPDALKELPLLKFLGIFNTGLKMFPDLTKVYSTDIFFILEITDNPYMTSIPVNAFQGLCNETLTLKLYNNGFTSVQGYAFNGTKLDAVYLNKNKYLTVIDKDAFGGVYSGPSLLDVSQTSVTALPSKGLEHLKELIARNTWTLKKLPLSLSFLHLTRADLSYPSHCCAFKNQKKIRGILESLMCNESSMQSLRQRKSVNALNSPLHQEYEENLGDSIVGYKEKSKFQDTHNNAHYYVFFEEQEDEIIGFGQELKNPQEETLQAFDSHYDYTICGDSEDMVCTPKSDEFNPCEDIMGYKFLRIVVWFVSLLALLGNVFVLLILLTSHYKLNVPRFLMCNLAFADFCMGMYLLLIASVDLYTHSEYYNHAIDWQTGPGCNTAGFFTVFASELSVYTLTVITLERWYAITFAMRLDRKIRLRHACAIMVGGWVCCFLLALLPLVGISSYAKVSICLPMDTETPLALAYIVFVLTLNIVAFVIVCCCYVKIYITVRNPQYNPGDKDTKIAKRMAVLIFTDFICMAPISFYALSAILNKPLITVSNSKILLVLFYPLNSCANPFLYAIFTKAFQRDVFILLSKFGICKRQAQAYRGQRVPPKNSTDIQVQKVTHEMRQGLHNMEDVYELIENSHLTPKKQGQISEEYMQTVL
Estrogen receptor beta (Homo sapiens), sequence (Q92731 whole entry, looked up): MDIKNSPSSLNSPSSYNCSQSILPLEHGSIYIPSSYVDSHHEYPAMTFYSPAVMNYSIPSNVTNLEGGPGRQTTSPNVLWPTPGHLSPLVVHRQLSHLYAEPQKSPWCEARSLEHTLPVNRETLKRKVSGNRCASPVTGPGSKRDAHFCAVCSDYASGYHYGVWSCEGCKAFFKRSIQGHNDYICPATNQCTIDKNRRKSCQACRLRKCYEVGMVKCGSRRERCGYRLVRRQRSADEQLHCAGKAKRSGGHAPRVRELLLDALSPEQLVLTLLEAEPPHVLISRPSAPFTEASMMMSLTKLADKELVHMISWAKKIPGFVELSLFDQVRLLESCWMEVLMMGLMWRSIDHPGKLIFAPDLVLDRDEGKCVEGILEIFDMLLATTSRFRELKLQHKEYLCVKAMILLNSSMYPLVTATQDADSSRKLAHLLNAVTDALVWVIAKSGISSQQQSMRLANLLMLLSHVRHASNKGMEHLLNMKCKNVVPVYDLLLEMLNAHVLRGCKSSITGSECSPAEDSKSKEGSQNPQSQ
Estrogen receptor (Homo sapiens), sequence (P03372 whole entry, looked up): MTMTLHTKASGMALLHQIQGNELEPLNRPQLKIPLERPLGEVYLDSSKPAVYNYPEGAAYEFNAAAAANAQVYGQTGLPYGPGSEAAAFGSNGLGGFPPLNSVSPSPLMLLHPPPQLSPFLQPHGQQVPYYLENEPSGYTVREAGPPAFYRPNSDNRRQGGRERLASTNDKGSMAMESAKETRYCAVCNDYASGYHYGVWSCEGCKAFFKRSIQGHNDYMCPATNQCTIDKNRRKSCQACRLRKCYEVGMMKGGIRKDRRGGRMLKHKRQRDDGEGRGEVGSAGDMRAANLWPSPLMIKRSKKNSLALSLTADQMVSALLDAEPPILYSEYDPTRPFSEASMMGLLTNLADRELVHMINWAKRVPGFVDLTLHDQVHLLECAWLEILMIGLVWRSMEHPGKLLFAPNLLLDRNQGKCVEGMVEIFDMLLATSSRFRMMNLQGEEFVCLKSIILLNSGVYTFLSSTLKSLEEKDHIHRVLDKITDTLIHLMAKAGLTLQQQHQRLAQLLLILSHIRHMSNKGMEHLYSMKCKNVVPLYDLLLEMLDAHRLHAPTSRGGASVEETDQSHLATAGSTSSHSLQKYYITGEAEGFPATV

As for `C=C[Si](OCC)(OCC)OCC`, the Potency entry in experiment [1], in [2], in experiment [3], in [5], in experiment [6] and in [7] was “inactive” each time. The Potency result in [8], in experiment [9], in experiment [10], in experiment [11] and in [13] was “inactive” in each case. Also, the result in [4] and in [12] was inactive.

As to `CCOc1ccccc1O`, the Potency result in experiment [1], in experiment [2], in [3], in experiment [5], in experiment [6] and in experiment [7] was “inactive” each time. Besides, the Potency entry in [8], in experiment [14], in [15], in experiment [10], in experiment [11] and in experiment [13] was “inactive” throughout. The compound was classed as inactive in experiment [4] and in [12].

In the case of `O=[N+]([O-])c1ccccc1CCO`, the Potency entry in [1], in experiment [2], in experiment [3], in [5], in [6] and in experiment [7] was “inactive” throughout. Further, the Potency result in experiment [8], in [9], in [14], in experiment [15], in experiment [10] and in [11] was “inactive” throughout. In addition, the Potency entry in experiment [13] is “inactive”. Also, the compound was called inactive in experiment [4] and in experiment [12].

With `c1ccc(CN(Cc2ccccc2)Cc2ccccc2)cc1`, the Potency result in [1], in experiment [2], in experiment [3], in experiment [5], in [6] and in experiment [7] was “inactive” in each case. Further, the Potency result in experiment [8], in experiment [9] and in experiment [11] was “inactive” each time. Besides, the outcome in experiment [4] and in experiment [12] was inactive.

In the case of `CC/C=C\CCO`, the Potency entry in experiment [1], in experiment [2], in [3], in experiment [5], in experiment [6] and in experiment [7] was “inactive” in each case. Also, the Potency result in experiment [8], in experiment [14], in [10] and in experiment [11] was “inactive” in each case. In addition, the compound was called inactive in experiment [4].

With `Cc1c(Nc2ncccc2C(=O)O)cccc1C(F)(F)F`, the Potency entry in experiment [1], in experiment [2], in [16], in [5], in experiment [6] and in experiment [7] was “inactive” each time. The Potency entry in experiment [8], in experiment [15] and in [13] was “inactive” each time. Further, the result in experiment [4] and in [12] was inactive. The Potency in experiment [10] was 8.41 µM (active).

For `CC1=C(C)C(=O)C(CCCCC#CCCCC#CCO)=C(C)C1=O`, the Potency result in [1], in experiment [2], in experiment [3], in [5], in [6] and in [7] was “inactive” throughout. Besides, the Potency result in experiment [8], in experiment [17] and in experiment [13] was “inactive” each time. Further, the result in [4] and in experiment [12] was inactive. The Potency in experiment [10] was 18.8 µM (active); in [11], 26.6 µM (active).

Consider `CC(=O)Nc1ccccc1O`, for which the Potency result in [1], in experiment [2], in [3], in experiment [5], in experiment [6] and in experiment [7] was “inactive” in each case. Besides, the Potency result in experiment [8], in [9], in [14], in [10], in experiment [11] and in experiment [13] was “inactive” in each case. The compound was classed as inactive in experiment [4] and in experiment [12].

As for `CC(CN=Cc1ccccc1O)N=Cc1ccccc1O` (configuration not stated), the Potency result in experiment [1], in experiment [2], in experiment [3], in [5], in experiment [6] and in [7] was “inactive” in each case. For the same compound, the Potency entry in experiment [8], in experiment [9], in experiment [14], in experiment [15], in experiment [10] and in experiment [11] was “inactive” each time. Besides, the Potency entry in [13] was “inactive”. In experiment [4], the compound was called inactive.
